Compound activity as filed in PubChem.
Mdm2-MdmX inh: inhibitors of human Mdm2-MdmX association, primary screen, cell-based, luminescence, split luciferase, SaOS-2, uHTS | Protein Mdm4 (Homo sapiens) + E3 ubiquitin-protein ligase Mdm2 (Homo sapiens), … | SaOS-2 split-luciferase Mdm2/MdmX complementation | inhibition, % at 8 µM | 330,000 compounds, 3% hits | AID 485346, 2010;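 active = inhibition of at least 50% at 8 µM in the primary screen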
Target sequence (O15151 whole entry, looked up): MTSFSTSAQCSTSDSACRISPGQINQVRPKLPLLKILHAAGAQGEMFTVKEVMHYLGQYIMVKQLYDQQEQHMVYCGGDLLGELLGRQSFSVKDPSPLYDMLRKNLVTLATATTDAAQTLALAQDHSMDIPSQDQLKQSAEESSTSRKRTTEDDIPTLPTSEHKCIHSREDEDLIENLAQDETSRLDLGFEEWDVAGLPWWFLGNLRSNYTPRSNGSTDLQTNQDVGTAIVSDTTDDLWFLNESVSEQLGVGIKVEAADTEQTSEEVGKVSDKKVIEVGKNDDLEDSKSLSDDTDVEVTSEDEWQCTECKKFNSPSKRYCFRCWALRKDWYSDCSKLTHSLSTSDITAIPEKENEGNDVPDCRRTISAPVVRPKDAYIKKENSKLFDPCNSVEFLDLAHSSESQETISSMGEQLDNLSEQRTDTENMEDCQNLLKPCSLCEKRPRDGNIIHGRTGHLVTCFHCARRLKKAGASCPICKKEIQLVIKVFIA
Target sequence (Q00987 whole entry, looked up): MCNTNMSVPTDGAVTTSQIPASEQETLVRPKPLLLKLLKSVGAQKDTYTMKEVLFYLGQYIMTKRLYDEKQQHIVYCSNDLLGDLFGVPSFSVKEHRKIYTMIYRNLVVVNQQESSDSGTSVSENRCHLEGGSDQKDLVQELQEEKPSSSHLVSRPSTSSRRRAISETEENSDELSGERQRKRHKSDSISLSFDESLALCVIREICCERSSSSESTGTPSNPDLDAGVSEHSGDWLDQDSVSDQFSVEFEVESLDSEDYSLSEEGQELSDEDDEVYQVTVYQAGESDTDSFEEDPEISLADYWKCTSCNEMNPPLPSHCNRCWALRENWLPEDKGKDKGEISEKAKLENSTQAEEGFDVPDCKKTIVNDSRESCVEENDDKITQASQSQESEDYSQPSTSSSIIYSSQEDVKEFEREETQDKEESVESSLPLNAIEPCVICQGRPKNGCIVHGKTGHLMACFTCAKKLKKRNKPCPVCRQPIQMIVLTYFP
HSP90 inh: HSP90 inhibitors, primary screen, cell lysate, luminescence; AID 1789, 2009; 290,000 compounds, 0.91% hits; Rabbit reticulocyte lysate, luciferase refolding luminescence, 3 h; inhibition, % at 5.6 µM;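 active = inhibition above the screen-wide mean plus 3 SD, computed separately per campaign, cut at about 16% in these data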;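 also: 0% = DMSO wells and 100% = 60 µM geldanamycin wells; inhibitors lower the luminescence because luciferase stays unfolded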
CF NFkB block: inhibitors of PAF-induced NF-kB signaling, primary screen, cell-based, GFP fluorescence, uHTS; KKLEB NF-kB-GFP reporter, GFP fluorescence overnight; inhibition, % at 5 µM; 360,000 compounds, 0.86% hits; AID 588850, 2011;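 active = at least 50% inhibition at 5 µM, scaled per plate between neutral and stimulator controls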;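 also: PAF is a Pseudomonas aeruginosa culture filtrate used as stimulus; plate controls were PAF-stimulated DMSO wells for no effect and unstimulated DMSO wells for full effect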
KKLEB tox: cytotoxicity in KKLEB CF airway cells, primary screen, cytotoxicity control for CF NF-kB inhibitor project, cell-based, uHTS, fluorescence assay plates; AID 602141, 2011; activity change (cytotoxicity), % at 5 µM; 360,000 compounds, 0.36% hits; KKLEB CF airway cells viability, ATPlite luminescence, overnight; stronger effect = lower value; cells stimulated with P. aeruginosa culture filtrate;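 active = corrected activity change at or below -50% at 5 µM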
LGR2 inh: inhibitors of bursicon-induced LGR2 CRE-luciferase signal, primary screen, cell-based, HEK293, CRE-luciferase reporter, bursicon stimulation; Drosophila bursicon receptor LGR2 (rickets); bursicon-stimulated, 4 h; inhibition, % at 9.99 µM; 380,000 compounds, 0.35% hits; AID 720647, 2013;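 active = drop in luminescence signal, shown as inhibition above about 50% in the replicate tests, limit read from the data, passing the limit was not always enough; inconclusive = probably only some replicates passing the limit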;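 also: agonist challenge used bursicon conditioned medium at about half maximal strength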
Peg3 promoter: Peg3 promoter-driven luciferase inhibitors, primary screen, cell-based, HeLa, luciferase luminescence. HeLa PEG-Prom luciferase reporter, overnight. inhibition, % at 20 µM. 360,000 compounds, 1.7% hits. AID 588405, 2011;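 active = inhibition of at least 50% at 20 µM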
HSP90 confirm: HSP90 inhibitors, confirmation, cell lysate, luminescence. inhibition, % at 5.9 µM. shares compounds with HSP90 inh. 2,300 compounds, 64% hits. rabbit reticulocyte lysate, luciferase refolding luminescence, 3 h; in the data active = inhibition above about 18%;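 also: 0% = vehicle wells and 100% = reference inhibitor wells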
luciferase ctr: firefly luciferase inhibitors, HSP90 counter-screen, confirmation, artefact control for HSP90 inhibitor project, biochemical, luminescence, triplicate; shares compounds with HSP90 inh; purified native firefly luciferase; inhibition, % at 5.9 µM; 2,300 compounds, 48% hits; AID 1847, 2009;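 active = inhibition above the mean inhibition of all tested sample wells plus 3 SD, cut at about 10% in these data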;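 also: 0% = DMSO with luciferase and 100% = wells lacking luciferase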
Active calls of the source: *; ? = inconclusive; · = not tested or not shown. The list is not random: actives were taken first. Their share in the collection is about 3.6%.

SMILES	Mdm2-MdmX inh	HSP90 inh	CF NFkB block	KKLEB tox	LGR2 inh	Peg3 promoter	HSP90 confirm	luciferase ctr
COCC(=O)N(C)C[C@H]1Oc2ncc(C3=CCCCC3)cc2C(=O)N([C@H](C)CO)C[C@H]1C	·	·	·	·	21	·	·	·
CCOC(=O)CNC(=O)CSc1ccc2nnc(-c3ccc(F)cc3)n2n1	12	3	0	-8	10	11	·	·
Cc1[nH]n(C(N)=S)c(=O)c1N=Nc1ccc([N+](=O)[O-])cc1Cl	8	18*	1	4	-14	-114	-2	-19
COC(=O)c1ccc(-c2nc(CN3CCCN(C(=O)c4ccco4)CC3)c(C)o2)cc1	6	25*	-7	6	-29	4	16	-11
CCN1C(=O)c2cccc3c(S(=O)(=O)Nc4ccncc4)ccc1c23	19	2	-34	6	·	-6	·	·
COc1cccc(NC(=O)CCc2nc(-c3ccccc3F)no2)c1	6	-4	4	4	-8	-35	·	·
O=C(N/N=C/c1ccccc1[N+](=O)[O-])c1ccc2c(c1)OCCO2	-129	22*	4	-50	?	-31	58*	36*
COc1ccc2nc(NC(=O)c3ccco3)sc2c1	-54	41*	-11	-15	81*	-88	58*	56*
Cc1cccc(N=C2NN=C(c3ccc4c(c3)OCCO4)CS2)c1	-55	28*	4	-20	3	-223	40*	34*
Cc1cc(CC(C)C)n(-c2nc3ccccc3c(=O)n2OCc2ccccc2)n1	12	18*	-19	14	·	-23	15	9.5*
CCOc1ccc(C(=O)OCC(=O)NCc2ccco2)cc1OCC	23	31*	11	-12	·	4	-2	-7
Cc1c(C(=O)O)cccc1-c1ccc(/C=C2\SC(=O)NC2=O)o1	24	29*	1	4	26	26	39*	17*
Cc1ccc(O)c(Nc2c3ccccc3nc3ccccc23)c1	39	39*	-25	-10	-11	61*	4	-4
O=C(O)c1ccc(/C=C/C(=O)c2ccc3c(c2)OCCCO3)cc1	-33	51*	18	-12	-58	-34	65*	-4
CN(C)CCCNC(=O)C[C@@H]1CC[C@H]2[C@H](COc3ccc(NC(=O)c4ccccc4F)cc3C(=O)N2C)O1	·	·	·	·	11	·	·	·
Cc1ccc2c(c1)c1c3n2CCN(C(=O)CN2CCN(C)CC2)C3CCC1 (configuration not stated)	43	3	13	-1	·	18	·	·
CC(C)C#Cc1cnc2c(c1)C(=O)N([C@@H](C)CO)C[C@H](C)[C@@H](CN(C)C(=O)CN1CCOCC1)O2	·	·	·	·	0	·	·	·
CCc1cc(C(=O)c2ccccc2)c(N)s1	-19	21*	2	12	-33	22	-3	-10
CCC(=O)N1C[C@@H]2[C@H](c3ccccc31)[C@H](CO)N2C(=O)Nc1ccccc1F	·	·	·	·	18	·	·	·
COc1cc(C(=O)NC2CCN(C)CC2)ccc1Nc1ncc2c(n1)N(Cc1ccccc1)CCC(=O)N2C	·	·	-171	-29	-7	-105	·	·
CC(C)C(=O)Nc1ccc2c(c1)C(=O)N(C)[C@H]1CC[C@H](CC(=O)Nc3ccccc3)O[C@H]1CO2	·	·	·	·	-10	·	·	·
Cc1ccc(C)c(Nc2nc(N)c3ccccc3n2)c1	-78	17*	17	7	-74	-231	23*	1
CN(C)C(=O)CCc1nc(-c2ccc(C(C)(C)C)cc2)no1	-37	20*	-6	-9	-35	-181	27*	0
COc1ccc(C(=O)Nc2nc3ccccc3s2)cc1	10	37*	-56	-22	49	-50	73*	67*
c1ccc(N2CCN(c3nc(NCc4ccco4)c4ccccc4n3)CC2)cc1	27	8	-2	-12	·	-2	·	·
SMILES	Mdm2-MdmX inh	HSP90 inh	CF NFkB block	KKLEB tox	LGR2 inh	Peg3 promoter	HSP90 confirm	luciferase ctr
CC(C)(O)C1Cc2cc(/C=C/C(=O)O)c(O)cc2O1 (configuration not stated)	5	28*	3	0	28	-2	6	-8
O=C(COC(=O)c1nsc(Cl)c1Cl)NC1CCCC1	-3	23*	9	-6	15	17	-5	-14
COc1ccc(-c2csc3nc(C)nc(N4CCN(C(C)=O)CC4)c23)cc1OC	-6	1	13	9	0	11	·	·
Cc1nnc(N2C(=O)C(=O)/C(=C(\O)c3ccc4c(c3)CC(C)O4)C2c2ccccc2)s1 (configuration not stated)	10	26*	10	8	0	17	17*	26*
Cc1ccc(S(=O)(=O)N[C@@H]2CC[C@@H](CC(=O)NCCc3ccncc3)O[C@H]2CO)cc1	·	·	·	·	5	·	·	·
CCSc1ccc2nnc(-c3ccc(F)cc3)n2n1	19	88*	-13	-18	-17	5	-3	-7
Cc1cc(-c2csc3ncnc(N4CCN(C)CC4)c23)cc(C)c1C	36	-2	18	-8	6	-2	·	·
COCCCN=Cc1c(C)[nH]n(-c2ccc(Br)c(C)c2)c1=O	-53	18*	-5	-9	16	-155	42*	38*
CO[C@@H]1CN(C)C(=O)c2cc(NC(=O)C3CCC3)ccc2OC[C@@H](C)N(CC2CCCCC2)C[C@H]1C	·	·	·	·	8	·	·	·
COC(=O)c1ccc(COc2ccc3c(C)c(C)c(=O)oc3c2)o1	17	18*	-26	6	-113	-85	76*	-17
Cc1cccc(Nc2nc(-c3ccncc3)cs2)c1	4	-5	42	-16	-72	-126	·	·
Oc1c(C=Nc2ccccc2)sc2ccccc12	9	38*	0	-11	?	-174	84*	80*
CCC(C)Nc1nc(N)c([N+](=O)[O-])c(NCc2ccccc2)n1 (configuration not stated)	47	5	16	-11	-5	39	·	·
